Publication PMC5540273 (PLoS ONE, 2017)

Legend:
Conditions in all cases: concentration: 1 μM,replicates: in singlicate; n = 1
TESK1 = test system: TESK1
TGFBR1 = test system: TGFBR1
TGFBR2 = test system: TGFBR2
TIE1 = test system: TIE1
TIE2 = test system: T1, TIE2
T1 construct: gene TEK

TLK1 = test system: TLK1
TLK2 = test system: TLK2
TNIK = test system: TNIK
TNK1 = test system: TNK1
TNK2 = test system: TNK2
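Note: KINOMEscan kinase panel screen.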

Structure (SMILES) | %Inh (TESK1) | %Inh (TGFBR1) | %Inh (TGFBR2) | %Inh (TIE1) | %Inh (TIE2) | %Inh (TLK1) | %Inh (TLK2) | %Inh (TNIK) | %Inh (TNK1) | %Inh (TNK2)
COc1cccc(C2=C(Nc3cccc(Cl)c3)C(=O)NC2=O)c1 [SB-341556] | 17% | 12% | 0% | 4% | 0% | 38% | 29% | 0% | 32% | 15%
O=C(Nc1ccc(Oc2ccc3nc(NC(=O)C4CC4)cn3n2)c(F)c1)c1cccn(-c2ccccc2)c1=O | 17% | 9% | 9% | 92.2% | 90.1% | 0% | 0% | 34% | 59% | 0%
CN1CCN(CCCNc2nccc(-c3c(-c4ccc(F)cc4)nn4cc(C(N)=O)ccc34)n2)CC1 [GW622475] | 23% | 92.3% | 77% | 6% | 0% | 39% | 0% | 76% | 0% | 13%
NC(=O)Nc1sc(-c2ccc(F)cc2)cc1C(N)=O [GW789449] | 24% | 27% | 0% | 0% | 12% | 4% | 0% | 33% | 32% | 26%
COc1cccc(CNC(=O)NC2CCN(c3ccnc(Nc4cc(OC)c(OC)c(OC)c4)n3)C2)c1 (stereo not drawn) [GSK1379765] | 40% | 24% | 0% | 100% | 0% | 0% | 0% | 0% | 0% | 8%
OCCn1cc(-c2cnc3nnn(Cc4ccc5ncccc5c4)c3n2)cn1 | 0% | 0% | 0% | 0% | 0% | 0% | 0% | 0% | 19% | 0%
COc1cc2nccc(Nc3ccc(Oc4ccccc4)cc3)c2cc1OC.Cl [GI261656] | 5% | 2% | 0% | 0% | 0% | 0% | 0% | 0% | 92.8% | 47%
CC(C)S(=O)(=O)N1CCN(Cc2ccc3c(c2)nc(NC(=O)c2ccsc2)n3C[C@H](O)c2ccccc2)CC1 [GW635815] | 37% | 0% | 0% | 28% | 0% | 0% | 0% | 65% | 79% | 19%
COC(=O)c1cccc(NC(=O)NC2CCN(c3ccnc(NCc4ccc(F)cc4)n3)CC2)c1 [GSK1379860] | 16% | 25% | 0% | 0% | 0% | 0% | 0% | 0% | 0% | 15%
CC(=O)c1c(-c2ccncc2)[nH]c(-c2ccncc2)c1C [GW493036] | 25% | 23% | 25% | 0% | 1% | 0% | 0% | 0% | 0% | 19%
Cn1ccc2ncnc(Oc3ccc(NC(=O)Nc4cc(C(C)(C)C)on4)c(Cl)c3)c21 | 0% | 13% | 0% | 88% | 97.1% | 15% | 0% | 92.5% | 0% | 0%
CC(C(=O)NC1CCN(c2ccnc(Nc3ccc(F)cc3)n2)C1)c1ccc(Cl)cc1 (stereo not drawn) [GSK1379713] | 26% | 0% | 0% | 12% | 0% | 0% | 0% | 0% | 0% | 0%
C[C@@H]1CCN(C(=O)N2CCCC2)C[C@@H]1N(C)c1ncnc2[nH]ccc12 | 16% | 0% | 0% | 22% | 10% | 12% | 0% | 14% | 69% | 0%
FC(F)(F)c1cc(Br)cc(Nc2nccc(-c3cnn4ncccc34)n2)c1 [GW810578] | 11% | 27% | 99.3% | 18% | 0% | 0% | 14% | 0% | 36% | 0%
CNC(=O)c1ccccc1Nc1nc(Nc2cccc(CS(C)(=O)=O)c2)ncc1C.O=CO [GSK1520489] | 64% | 81% | 37% | 95% | 95% | 22% | 0% | 62% | 100% | 98.9%
COC(=O)Nc1nc2cc(Oc3ccc(NC(=O)Nc4cc(C(F)(F)F)ccc4Cl)cc3)ccc2[nH]1.Cl [GW697465] | 7% | 28% | 6% | 91.5% | 99.2% | 0% | 0% | 0% | 28% | 8%
CC(=O)Nc1nc2cnc(Nc3cc(NC(=O)c4cccc(CC(C)(C)C#N)c4)ccc3C)nc2s1 | 0% | 9% | 0% | 20% | 2% | 0% | 0% | 0% | 7% | 0%
Cc1n[nH]c2cc(Nc3ccnc(Nc4cccc(CN5CCOCC5)c4)n3)ccc12 [GW682569] | 27% | 54% | 84% | 45% | 2% | 9% | 2% | 25% | 33% | 10%
Cn1ccc2ncnc(Oc3ccc(NC(=O)Nc4cccc(C(F)(F)F)c4)c(F)c3)c21 | 11% | 0% | 19% | 96.7% | 92.8% | 0% | 2% | 0% | 17% | 0%
C[C@@H]1CNc2c(sc3ccc4nc(-c5ccncc5)ccc4c23)C(=O)N1 | 0% | 0% | 48% | 0% | 0% | 0% | 0% | 0% | 22% | 0%
COC(=O)c1cccc(NC(=O)NC2CCN(c3ccnc(Nc4cc(OC)c(OC)c(OC)c4)n3)C2)c1 (stereo not drawn) [GSK1379767] | 19% | 0% | 0% | 19% | 4% | 14% | 15% | 0% | 0% | 4%
Cl.c1ccc(Oc2ccc(Nc3ccnc4cc(-c5ccc(CN6CCNCC6)o5)ccc34)cc2)nc1 [GW567142] | 0% | 21% | 0% | 0% | 0% | 9% | 1% | 0% | 61% | 38%

Structure (SMILES) | %Inh (TESK1) | %Inh (TGFBR1) | %Inh (TGFBR2) | %Inh (TIE1) | %Inh (TIE2) | %Inh (TLK1) | %Inh (TLK2) | %Inh (TNIK) | %Inh (TNK1) | %Inh (TNK2)
N#Cc1cccc(C(=O)NC2CCN(c3ccnc(Nc4ccc(F)cc4)n3)C2)c1 (stereo not drawn) [GSK1379708] | 13% | 4% | 0% | 3% | 0% | 0% | 0% | 0% | 0% | 4%
Cc1ccn2nc(-c3ccc(F)cc3)c(-c3ccncc3)c2c1.Cl [GW457859] | 34% | 12% | 0% | 0% | 0% | 6% | 0% | 58% | 0% | 0%
CS(=O)(=O)c1cccc(CNc2nc(Nc3ccc4c(c3)[C@@H]3C[C@@H]4CNC3=O)ncc2C(F)(F)F)c1 | 0% | 0% | 0% | 83% | 68% | 18% | 0% | 88% | 97.2% | 56%
Cc1nnc(-c2ccc3occ(-c4ccc(S(C)=O)cc4)c3n2)o1 (stereo not drawn) | 0% | 0% | 0% | 0% | 0% | 3% | 0% | 1% | 0% | 0%
O=C(NOCC1CC1)c1cc(Br)c(F)c(F)c1Nc1ccc(I)cc1Cl | 0% | 0% | 0% | 0% | 16% | 47% | 0% | 12% | 0% | 0%
O=C(NCC1CC1)c1ccc(-c2cc(C(=O)NC3CC3)ccc2F)cc1 [GW810445] | 0% | 27% | 0% | 0% | 0% | 0% | 0% | 0% | 30% | 0%
Cn1cc(-c2cccc3c(N)c(C(N)=O)nnc23)cn1 | 0% | 0% | 16% | 6% | 1% | 2% | 0% | 5% | 0% | 0%
O=c1[nH]cc(-c2ccc(O)cc2)c2sc(-c3ccncc3)cc12 [GSK1033723] | 0% | 0% | 0% | 0% | 89% | 6% | 0% | 4% | 0% | 5%
O=C(Nc1n[nH]c2cc(-c3ccco3)ccc12)C1CC1 [SB-737447] | 0% | 6% | 0% | 17% | 3% | 20% | 0% | 65% | 0% | 0%
COc1ccc(Nc2nccc(N3CCC(NC(=O)c4cccc(C#N)c4)C3)n2)cc1 (stereo not drawn) [GSK1379730] | 46% | 0% | 0% | 16% | 5% | 0% | 0% | 0% | 0% | 11%
C[C@@H](Oc1cc(-n2cnc3cc(-c4cnn(C)c4)ccc32)sc1C(N)=O)c1ccccc1Cl [GSK580432] | 37% | 0% | 0% | 94.2% | 82% | 0% | 0% | 48% | 59% | 64%
CS(=O)c1ccc(-c2coc3ccc(-c4n[nH]c(=O)o4)cc23)cc1 (stereo not drawn) | 0% | 24% | 18% | 0% | 10% | 35% | 0% | 0% | 0% | 0%
COc1cc2ncn(-c3cc(OCC4CCCCC4)c(C(N)=O)s3)c2cc1OC [GSK204559] | 18% | 0% | 0% | 19% | 0% | 6% | 12% | 58% | 5% | 4%
CCn1c(-c2nonc2N)nc2cncc(CNC3CCNCC3)c21.Cl [SB-747651] | 20% | 10% | 0% | 5% | 0% | 0% | 0% | 0% | 0% | 8%
Cn1ccc2ncnc(Oc3ccc(NC(=O)Nc4cncc(C(F)(F)F)c4)c(Cl)c3)c21 | 0% | 0% | 0% | 80% | 92.8% | 5% | 0% | 0% | 0% | 0%
Cc1cccc(-c2nc(Nc3ccncc3)c3sccc3n2)n1 [GW869641] | 10% |  | 95.6% | 43% | 38% | 0% | 9% | 55% | 26% | 0%
Cc1ccc(C(=O)Nc2ccc(Oc3ccc4nc(NC(=O)C5CC5)cn4c3)c(F)c2)c(=O)n1-c1ccccc1 | 30% | 16% | 0% | 95% | 99.4% | 0% | 0% | 18% | 64% | 0%
CN(c1cccc(CNc2nc(Nc3ccc4c(c3)CC(=O)N4)ncc2C(F)(F)F)c1)S(C)(=O)=O | 0% | 0% | 0% | 75% | 42% | 16% | 3% | 75% | 57% | 67%
CSc1nccc(-c2c(-c3ccc(F)cc3)ncn2CCCN2CCOCC2)n1.Cl [SB-217146] | 0% | 0% | 0% | 0% | 0% | 0% | 15% | 0% | 26% | 0%
C[C@@H](Oc1cc(-n2cnc3cc(-c4ccncc4)ccc32)sc1C(N)=O)c1ccccc1Cl [GSK479719] | 0% | 1% | 0% | 84% | 27% | 0% | 0% | 11% | 20% | 37%
Cl.Nc1n[nH]c2cc(-c3ccccn3)ccc12 [GSK2189892] | 22% | 0% | 0% | 0% | 0% | 0% | 0% | 5% | 0% | 15%
Nc1nccc(-c2ccc3c(N)n[nH]c3c2)n1 [GSK1034945] | 2% |  | 0% | 0% | 0% | 14% | 0% | 2% | 0% | 5%
